Compounds without any hit were thinned out: in the full panel of roughly 83,000, 20% have a hit.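 In brief: 96-well plates, 48 h treatment, single concentration, percent growth endpoint.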 A number with no mark means an inactive call. Calls of active or inactive are those of the source. Rule for the calls: active = growth percent below 10; inactive = the rest.

What all share (assay): NCI-60 one-dose screen, 48 h (100 = growth as untreated, 0 = no growth, -100 = all killed)
Common to all, as to details: 10 µM

For test [1], the system named is NCI-H23 lung.
In test [2] the test system is NCI-H226 lung.
The subject of test [3] is NCI-H322M lung.
Test [4] concerns HOP-62 NSCLC.
Test [5] deals with NCI-H460 lung.
Test [6] has as its system NCI-H522 lung.
The subject of test [7] is A549/ATCC NSCLC.
In test [8] the test system is 786-0 renal.
Test [9] deals with COLO 205 colon.
Test [10] deals with DU-145 prostate.

Regarding `CCN1CCC(CCOC)(CN2c3ccccc3Sc3ccc(Cl)cc32)C1` (stereo not given), the growth in test [1] is 63.5%; in test [2], 73.9%; in test [3], 65.7%; in [4], 58.3%; in test [5], 24.1%; in test [6] it was 65.1%. Moreover, the growth in [7] was 61.1%; in [8], 48.7%; in test [9] it was 40%; in [10] it was 69.5%.

In the case of `CCOC(=O)C(=Cc1ccc(Br)cc1)C(=O)OCC`, the growth was 17.6% in [1]; -33.6% (active) in test [2]; 39% in test [3]; 0.525% (active) in test [4]; 22.4% in test [5]; -65.1% (active) in [6]. For the same molecule, the growth in test [7] is -25.6% (active); in test [8] it was -79% (active); in [9], -70.5% (active); in test [10], 6.17% (active).

As to `Cc1cn(C2CCCCO2)c(=O)nc1NO` (stereo not given), the growth was 93.4% in [1]; 115% in [2]; 110% in test [3]; 110% in test [4]; 107% in test [5]; 104% in test [6]. In addition, the growth in [7] was 104%; in [8] it was 103%; in [9], 120%; in test [10], 113%.

With `Cc1cc(C)c(NC(=O)c2sc3nc4c(cc3c2N)C(=O)CCC4)c(C)c1`, the growth in test [1] is 33%; in test [2], 77.1%; in [3] it was 56.3%; in test [4], 36.9%; in test [5], 6.43% (active); in test [6] it was -14.7% (active). The growth in [7] is 23%; in test [8], 30.4%; in [9] it was -6.14% (active); in test [10], 10%.

Consider `CCC1(C(C)C)NC(=O)NC1=O` (stereo not given), for which the growth in test [1] was 99.1%; in test [2], 96.4%; in test [3], 110%; in [4] it was 96%; in test [5] it was 110%; in [6], 101%. The growth was 96.1% in test [7], 97.7% in test [8], 115% in [9] and 104% in [10].

Turning to `CN(C)CCS(=O)(=O)CCN(C)C`, the growth in test [1] is 107%; in [2], 105%; in [3], 113%; in test [4], 108%; in test [5], 97%; in test [6], 117%. The growth in test [7] is 106%; in test [8], 98.7%; in test [9] it was 105%; in test [10], 103%.

For `COC(=O)c1c(-c2ccccc2)csc1NC(=O)c1c(-c2ccccc2)noc1C`, the growth in [1] was 61.4%; in test [2] it was 49.6%; in test [3] it was 56.6%; in [4] it was 52.1%; in test [5], -15.3% (active); in test [6], 36.1%. For the same molecule, the growth in test [7] was -18.6% (active); in [8] it was 24.1%; in test [9] it was 60.6%; in test [10] it was 39.7%.

As to `COc1ccc(-n2c(SCc3cc(OC)c(OC)c(OC)c3)nc3ccc(C)cc3c2=O)cc1`, the growth in test [1] was 69.2%; in test [2] it was 73.4%; in test [3], 80.3%; in [4] it was 65.2%; in [5] it was 73.8%; in [6], 39.4%. The growth in test [7] is 51%; in test [8] it was 84.1%; in test [9] it was 32.7%; in test [10], 94.9%.

Turning to `NC(=O)SCC(=O)Nc1ccc(S(N)(=O)=O)cc1`, the growth is 106% in [1]; 93% in test [2]; 121% in [3]; 101% in test [4]; 108% in test [5]; 105% in test [6]. Further, the growth in [7] was 103%; in test [8], 107%; in [9], 107%; in test [10], 112%.

In the case of `O=C1/C(=C\c2ccc(Cl)cc2)CN(C(=O)c2ccccc2)C/C1=C\c1ccc(Cl)cc1`, the growth is 58.2% in test [1]; 10% in test [2]; 74.5% in test [3]; 23.2% in test [4]; 68.3% in test [5]; 40.6% in test [6]. In addition, the growth in test [7] is 22.2%; in test [8], 7.43% (active); in [9], 32.9%; in [10], 24.9%.

For `COc1ccc(C(=O)/C=C/c2cc(-c3cc(OC)c(OC)c(OC)c3)n[nH]2)cc1`, the growth in test [1] is 87.3%; in test [2] it was 53.3%; in test [3], -6.79% (active); in [4] it was 17.6%; in test [5] it was 2.79% (active); in [6], -0.12% (active). Also, the growth in test [7] is 34.5%; in [8], 10.4%; in [9] it was 30.5%; in [10], 26.3%.

Take `c1ccc2c(c1)oc1c3c(ccc12)NCCC3`: the growth is 86% in [1]; 90.9% in test [2]; 91.8% in test [3]; 97.6% in test [4]; 99% in test [5]; 80.9% in test [6]. In addition, the growth in test [7] is 90.3%; in [8], 90.5%; in test [9], 114%; in test [10], 103%.

In the case of `Nc1ccc2cc(S(=O)(=O)O)cc(O)c2c1N=Nc1ccc(F)cc1`, the growth was 94.6% in test [1]; 107% in test [2]; 104% in test [3]; 109% in test [4]; 115% in test [5]; 100% in test [6]. The growth in test [7] is 109%; in test [8], 100%; in test [9], 111%; in test [10], 118%.

As for `COc1ccc(-c2nc(-c3nc4cc(Cl)c(Cl)cc4[nH]3)c3ccccn23)cc1`, the growth in test [1] was 67.5%; in [2], 44.5%; in [3] it was 48.4%; in test [4], -11.7% (active); in test [5], 41.5%; in [6], 55.9%. The growth in test [7] was 16.8%; in [8], 0.945% (active); in [9], 88.4%; in test [10] it was 47.5%.

`CCN(CC)CCCC(C)Nc1nc(-c2ccc(OC)cc2)nc2cc(Cl)ccc12` (stereo not given): the growth in test [1] was 73.2%; in test [2] it was 91.7%; in test [3] it was 65.4%; in test [4], 70.5%; in test [5] it was 72.5%; in [6], 35.6%. Further, the growth in test [7] was 69.6%; in [8] it was 65.5%; in test [9] it was 41.6%; in [10], 77.9%.

Consider `CCOC(=O)CCC(NC(=O)c1ccc(N)cc1)C(=O)OCC` (stereo not given), for which the growth in test [1] was 99.1%; in test [2] it was 103%; in test [3], 108%; in test [4], 96%; in test [5] it was 118%; in test [6], 80.5%. The growth was 99.4% in [7], 110% in [8], 105% in test [9] and 112% in test [10].

For the molecule `COc1ccc(/C(=C2/O[C@@H]([C@H]3COC(C)(C)O3)[C@H]3OC(C)(C)O[C@@H]23)c2cc(OC)c(OC)c(OC)c2)cc1O`, the growth was 81.2% in [1]; 113% in test [2]; 91.5% in test [3]; 91.3% in test [4]; 104% in [5]; 51.8% in test [6]. For the same molecule, the growth is 80.1% in [7], 86.3% in test [8], 121% in [9] and 45.6% in [10].

On to `Nc1c(C(=O)Nc2cccc3ccccc23)sc2nc3c(cc12)C(=O)CCC3`, for which the growth in test [1] was 18%; in test [2], 54.1%; in [3], 37.6%; in [4] it was 26.1%; in [5], 5.05% (active); in [6], -8.85% (active). The growth in [7] was 23.4%; in test [8] it was 46.1%; in test [9] it was -20.7% (active); in [10], -9.63% (active).

For `COc1ccc2c(c1)sc1nc(-c3ccccc3)c(-c3cccnc3)n12`, the growth in test [1] is 88.4%; in test [2] it was 103%; in test [3], 113%; in [4], 125%; in test [5] it was 102%; in [6], -22.7% (active). The growth in test [7] is 94.1%; in [8], 96.9%; in [9], 128%; in test [10], 107%.

For `COc1cccc(Cn2c(-c3nonc3N)nc3ccccc32)c1`, the growth in test [1] was 24.2%; in test [2] it was 49.2%; in test [3], 38.8%; in [4], 29.9%; in test [5], 6.52% (active); in [6] it was -18.4% (active). The growth is 16.4% in [7], 36.9% in test [8], -53.3% (active) in test [9] and 4.99% (active) in test [10].

For the molecule `CCOC1(OCC)OC(c2ccccc2)=C(C#N)C(/C=C\c2ccccc2)C1(OCC)OCC` (stereo not given), the growth is 82.4% in test [1]; 81.2% in test [2]; 84.3% in test [3]; 91.5% in test [4]; 81.8% in test [5]; 82.3% in [6]. Further, the growth was 82.5% in test [7], 87.4% in test [8], 88.9% in test [9] and 89.7% in test [10].

As to `COc1cc2cc3c(nc2cc1OC)CCN3Cc1ccc(NC(=O)Nc2ccc(F)cc2F)cc1`, the growth in test [1] was 71.5%; in test [2] it was 79.4%; in test [3], 84.8%; in test [4], 105%; in test [5], 97.6%; in test [6] it was 63%. The growth was 69.4% in [7], 70.4% in test [8], 90.9% in [9] and 91.2% in test [10].

As for `COc1cc(-c2cc(/C=C/C(=O)c3ccc(F)c(F)c3)[nH]n2)cc(OC)c1OC`, the growth in test [1] is 55.9%; in test [2], 65.6%; in test [3], 74.1%; in test [4] it was 78.7%; in [5] it was 58.1%; in test [6], 47.4%. Also, the growth was 36.4% in [7], 80.5% in [8], 61.4% in test [9] and 72.9% in test [10].

As to `CC(=O)OCc1cc(-c2nc3ccccc3[nH]c2=O)nn1-c1ccc(Cl)cc1`, the growth in [1] is 91.5%; in test [2], 93%; in [3] it was 107%; in test [4], 94.9%; in test [5], 104%; in test [6] it was -30.6% (active). Moreover, the growth is 52% in [7], 96.4% in [8], 126% in test [9] and 110% in [10].

As to `O=C(Nc1ccc(OS(=O)(=O)c2ccccc2)cc1)C12CC3CC(CC(C3)C1)C2`, the growth in test [1] was 51.5%; in test [2], 60.4%; in test [3] it was 68.7%; in test [4], 74.4%; in test [5], 35.5%; in [6], 50.9%. The growth in test [7] is 41.6%; in [8] it was 57.5%; in test [9], -0.16% (active); in [10] it was 71.6%.
